Source: PubChem BioAssay AID1159580 (chemical genetic matrix, 2015)
Out of some 5,500 compounds screened, about 2,000 (36%) were called active. Roughly 18% stayed inconclusive and do not appear here. Cut-off read from the data, not from the text of the source: active = normalized growth mostly below about 0.91 (no sharp cut-off); inconclusive = no clear call, values can overlap the other calls; inactive = mostly above about 0.92. Some of the results follow.

Assay: chemical genetic growth profiling, strain panel (AID 1159580);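 note: tested at 20 µM; growth read once vehicle control cultures reached saturation at 30 °C; 1 = growth at the plate median or of vehicle wells; lower values mean less growth of the strain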
Details: growth OD

Measured: normalized growth

O=c1cccc2n1CC1CC2CN2CCCC[C@@H]12 (stereo not given in full)
inactive: S. cerevisiae deletion strains, locus YJR043C, strain POL32, active compounds read low 0.982 | S. cerevisiae deletion strains, locus YJR066W, strain TOR1, active compounds read low 0.98 | S. cerevisiae deletion strains, locus YJR075W, strain HOC1, active compounds read low 0.986 | S. cerevisiae deletion strains, locus YKL009W, strain mrt4, active compounds read low 0.977 | S. cerevisiae deletion strains, locus YKL068W, active compounds read low 0.983 | S. cerevisiae deletion strains, locus YKL085W, strain MDH1 (second series), active compounds read low 0.986 | S. cerevisiae deletion strains, locus YKL085W, strain MDH1, active compounds read low 0.986 | S. cerevisiae deletion strains, locus YKL160W, strain elf1, active compounds read low 0.996 | S. cerevisiae deletion strains, locus YKR001C, strain vps1, active compounds read low 1 | S. cerevisiae deletion strains, locus YKR026C, strain gcn3, active compounds read low 0.965 | S. cerevisiae deletion strains, locus YKR091W, strain srl3, active compounds read low 0.978 | S. cerevisiae deletion strains, locus YLL001W, strain dnm1, active compounds read low 0.987 | S. cerevisiae deletion strains, locus YLL026W, active compounds read low 0.976 | S. cerevisiae deletion strains, locus YLL041C, strain sdh2, active compounds read low 0.98 | S. cerevisiae deletion strains, locus YLR027C, strain aat2, active compounds read low 0.984 | S. cerevisiae deletion strains, locus YLR039C, strain RIC1, active compounds read low 1 | S. cerevisiae deletion strains, locus YLR058C, strain SHM2, active compounds read low 0.978 | S. cerevisiae deletion strains, locus YLR102C, strain apc9, active compounds read low 0.982 | S. cerevisiae deletion strains, locus YLR113W, strain HOG1, active compounds read low 0.985 | S. cerevisiae deletion strains, locus YLR221C, strain rsa3, active compounds read low 1 | S. cerevisiae deletion strains, locus YLR258W, strain gsy2, active compounds read low 0.978 | S. cerevisiae deletion strains, locus YLR262C, strain YPT6 (second series), active compounds read low 1.01 | S. cerevisiae deletion strains, locus YLR262C, strain YPT6, active compounds read low 0.955 | S. cerevisiae deletion strains, locus YLR268W, strain sec22, active compounds read low 1.03 | S. cerevisiae deletion strains, locus YLR320W, strain mms22, active compounds read low 0.974 | S. cerevisiae deletion strains, locus YLR330W, strain CHS5, active compounds read low 0.997 | S. cerevisiae deletion strains, locus YLR342W, strain FKS1 (second series), active compounds read low 1.01 | S. cerevisiae deletion strains, locus YLR342W, strain FKS1, active compounds read low 0.975 | S. cerevisiae deletion strains, locus YLR357W, strain rsc2, active compounds read low 0.943 | S. cerevisiae deletion strains, locus YLR370C, strain arc18, active compounds read low 0.989 | S. cerevisiae deletion strains, locus YLR371W, strain rom2, active compounds read low 0.977 | S. cerevisiae deletion strains, locus YLR384C, strain iki3, active compounds read low 0.976 | S. cerevisiae deletion strains, locus YLR418C, strain cdc73, active compounds read low 0.957 | S. cerevisiae deletion strains, locus YML016C, strain PPZ1, active compounds read low 0.991 | S. cerevisiae deletion strains, locus YML032C, strain rad52, active compounds read low 0.987 | S. cerevisiae deletion strains, locus YML120C, strain ndi1, active compounds read low 1.02 | S. cerevisiae deletion strains, locus YML124C, strain tub3, active compounds read low 0.978 | S. cerevisiae deletion strains, locus YMR058W, strain fet3, active compounds read low 0.987 | S. cerevisiae deletion strains, locus YMR078C, strain ctf18, active compounds read low 0.98 | S. cerevisiae deletion strains, locus YMR125W, strain sto1, active compounds read low 0.944 | S. cerevisiae deletion strains, locus YMR129W, active compounds read low 0.987 | S. cerevisiae deletion strains, locus YMR205C, strain PFK2, active compounds read low 0.928 | S. cerevisiae deletion strains, locus YMR223W, strain ubp8, active compounds read low 0.958 | S. cerevisiae deletion strains, locus YMR231W, strain pep5, active compounds read low 0.98 | S. cerevisiae deletion strains, locus YMR263W, strain SAP30, active compounds read low 0.981 | S. cerevisiae deletion strains, locus YMR307W, strain GAS1, active compounds read low 1.04 | S. cerevisiae deletion strains, locus YNL067W, strain RPL9B, active compounds read low 0.989 | S. cerevisiae deletion strains, locus YNL071W, strain lat1, active compounds read low 0.994 | S. cerevisiae deletion strains, locus YNL153C, strain GIM3, active compounds read low 0.993 | S. cerevisiae deletion strains, locus YNL183C, strain NPR1, active compounds read low 0.993 | S. cerevisiae deletion strains, locus YNL209W, strain ssb2, active compounds read low 0.984 | S. cerevisiae deletion strains, locus YNL233W, strain BNI4, active compounds read low 1 | S. cerevisiae deletion strains, locus YNL248C, strain rpa49, active compounds read low 1.01 | S. cerevisiae deletion strains, locus YNL250W, strain rad50, active compounds read low 0.967 | S. cerevisiae deletion strains, locus YNL271C, strain bni1, active compounds read low 0.996 | S. cerevisiae deletion strains, locus YNL298W, strain CLA4, active compounds read low 0.986 | S. cerevisiae deletion strains, locus YNL307C, strain MCK1, active compounds read low 0.981 | S. cerevisiae deletion strains, locus YNL322C, strain KRE1 (second series), active compounds read low 0.976 | S. cerevisiae deletion strains, locus YNR049C, strain mso1, active compounds read low 0.974 | S. cerevisiae deletion strains, locus YNR052C, strain pop2, active compounds read low 0.979 | S. cerevisiae deletion strains, locus YOL006C, strain TOP1, active compounds read low 1.04 | S. cerevisiae deletion strains, locus YOL012C, strain htz1 0.724 | S. cerevisiae deletion strains, locus YOL147C, strain pex11, active compounds read low 0.98 | S. cerevisiae deletion strains, locus YOR001W, strain rrp6, active compounds read low 0.993 | S. cerevisiae deletion strains, locus YOR061W, strain CKA2, active compounds read low 0.962 | S. cerevisiae deletion strains, locus YOR069W, strain VPS5, active compounds read low 0.999 | S. cerevisiae deletion strains, locus YOR070C, strain gyp1, active compounds read low 0.99 | S. cerevisiae deletion strains, locus YOR080W, strain dia2, active compounds read low 0.971 | S. cerevisiae deletion strains, locus YOR083W, strain WHI5, active compounds read low 1.02 | S. cerevisiae deletion strains, locus YOR106W, strain vam3, active compounds read low 0.985 | S. cerevisiae deletion strains, locus YOR136W, strain idh2, active compounds read low 0.973 | S. cerevisiae deletion strains, locus YOR144C, strain elg1, active compounds read low 0.976 | S. cerevisiae deletion strains, locus YOR184W, strain ser1, active compounds read low 0.973 | S. cerevisiae deletion strains, locus YOR231W, strain MKK1, active compounds read low 1.03 | S. cerevisiae deletion strains, locus YOR265W, strain rbl2, active compounds read low 0.968 | S. cerevisiae deletion strains, locus YOR270C, strain vph1, active compounds read low 0.987 | S. cerevisiae deletion strains, locus YOR290C, strain snf2, active compounds read low 0.951 | S. cerevisiae deletion strains, locus YOR316C, strain cot1, active compounds read low 0.976 | S. cerevisiae deletion strains, locus YPL051W, strain arl3, active compounds read low 1 | S. cerevisiae deletion strains, locus YPL078C, strain atp4, active compounds read low 0.999 | S. cerevisiae deletion strains, locus YPL106C, strain sse1, active compounds read low 0.927 | S. cerevisiae deletion strains, locus YPL240C, strain hsp82, active compounds read low 0.994 | S. cerevisiae deletion strains, locus YPL241C, strain CIN2, active compounds read low 0.994 | S. cerevisiae deletion strains, locus YPL256C, strain CLN2, active compounds read low 1.01 | S. cerevisiae deletion strains, locus YPR119W, strain clb2, active compounds read low 0.976 | S. cerevisiae deletion strains, locus YPR141C, strain kar3, active compounds read low 0.97 | S. cerevisiae deletion strains, locus YPR163C, strain tif3, active compounds read low 0.973 | S. cerevisiae deletion strains, locus YPR167C, strain met16, active compounds read low 0.973 | S. cerevisiae deletion strains, strain wtn01, active compounds read low 1.04 | S. cerevisiae strains, strain wild type, active compounds read low 1
